# Measurements as given in PubChem BioAssay AID720712 (NMMLSC, 2013).
# The source made the active and inactive calls.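 Rule for the calls: active = EC50 at most 10 µM with response changing by at least 30 points across doses, from an acceptable curve fit; inactive = the rest.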
# Target: Cell division control protein 42 homolog (Homo sapiens) (UniProt P60953)
# Assay: blockade of fluorescent GTP loading onto wildtype Cdc42 – biochemical, compound preincubation comparison, flow cytometry beads, Bodipy-FL-GTP, mechanism study for Ras-family GTPase inhibitor project, late-stage follow-up (AID 720712)
# Details: GST-Cdc42 beads, Bodipy-FL-GTP binding, EDTA, protocol B; series mostly up to 100 µM
# Sequence of Cell division control protein 42 homolog (Homo sapiens) (P60953 whole entry, looked up): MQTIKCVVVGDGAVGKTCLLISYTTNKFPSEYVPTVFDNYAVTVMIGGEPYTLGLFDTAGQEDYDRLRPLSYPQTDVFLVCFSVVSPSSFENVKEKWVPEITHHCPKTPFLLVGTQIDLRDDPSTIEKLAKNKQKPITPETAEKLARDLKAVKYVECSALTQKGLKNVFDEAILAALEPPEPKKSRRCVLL
row,Structure (SMILES),outcome
1,CC1(C)Cc2c(sc(NC(=S)NC(=O)c3ccc(N=[N+]=[N-])cc3)c2C(=O)O)CO1,inactive
2,CC1(C)Cc2c(sc(NC(=S)NC(=O)c3cccc(N=[N+]=[N-])c3)c2C(=O)O)CO1,inactive
